A selection: hits, their analogues and other compounds. The true share with any hit is near 8.1%.
Shh pathway inh = Sonic Hedgehog pathway inhibition | Shh-LIGHT2 Gli-luciferase reporter, 30 h | inhibition, % (concentration not given with the values) | 2.1% of 22,000 active | AID 2313;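 active = mean inhibition across valid replicates above about 65%, limit read from the data; inconclusive = mean under the limit, yet half or more replicates past it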;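 note: pathway switched on by Shh-conditioned medium diluted 1 in 25 in low serum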
NOMO-1 viab = STK33 inhibitor candidate reducing NOMO-1 cell viability | 7.5% of 37,000 active | inhibition, % (no concentration beside the values) | NOMO-1 AML viability, CellTiter-Glo luminescence, 72 h | AID 2330; in the data active = inhibition above about 80%; inconclusive = no clear call, values can overlap the other calls
MITF inhib = MITF inhibition | TRPM1 promoter luciferase, luminescence, 24 h | inhibition, % (test concentration not listed) | 0.28% of 37,000 active | AID 2240; in the data active = inhibition above about 85%; inconclusive = no clear call, values can overlap the other calls; inactive = below about 68%;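 note: human melanocyte line stably carrying TRPM1 promoter luciferase reporter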
A number is an active result; n = inactive; u = inconclusive; x = no result given.

SMILES | Shh pathway inh | NOMO-1 viab | MITF inhib
O=C(CSc1nnnn1-c1cccc(C(=O)O)c1)Nc1ccccc1F | x | n | n
C[C@H]1CN([C@@H](C)CO)C(=O)Cc2cc(NC(=O)Nc3cccc4ccccc34)ccc2O[C@@H]1CN(C)Cc1ccccc1 | n | n | n
COc1ccc(OCC(=O)Nc2cc(OC)ccc2NC(=O)c2ccco2)cc1 | x | n | n
CCn1c(SCC(=O)Nc2ccccc2Br)nnc1-c1ccccc1 | x | n | n
CCN(CC(=O)Nc1cc(Cl)ccc1OC)S(=O)(=O)c1ccc(C)cc1 | x | n | n
C[C@H]1CN([C@@H](C)CO)C(=O)c2cccc(NC(=O)c3ccc(-c4nccs4)cc3)c2O[C@H]1CN(C)Cc1ccc(C(=O)Nc2ccccc2N)cc1 | x | 101 | n
COc1ccc(-c2csc3ncn(CC(=O)Nc4sc5c(c4C#N)CCC5)c(=O)c23)cc1OC | x | n | n
COc1ccc(NC(=O)CSc2n[nH]c(-c3ccc(Cl)cc3Cl)n2)cc1 | x | n | n
CCc1cc2c(SCC(=O)Nc3cccc(C)c3)ncnc2s1 | x | n | n
CC1(C)CC(=O)c2c([nH]c(-c3ccccc3)c2-c2ccccc2)C1 | n | 92 | n
C[C@@H]1CN([C@@H](C)CO)C(=O)c2cccc(NC(=O)Nc3ccc(C(F)(F)F)cc3)c2O[C@H]1CN(C)C(=O)Nc1ccc2c(c1)OCO2 | n | 89 | n
C[C@H]1CN([C@@H](C)CO)C(=O)Cc2cc(NC(=O)Nc3ccc(C(F)(F)F)cc3)ccc2O[C@H]1CN(C)Cc1ccc(C(=O)Nc2ccccc2N)cc1 | x | 127.0 | n
CS(=O)(=O)N(CC(=O)Nc1ccc(C(F)(F)F)cc1)c1cccc([N+](=O)[O-])c1 | x | 121 | n
Cc1cc(-c2nc3ccccc3s2)ccc1NC(=O)COc1ccccc1[N+](=O)[O-] | x | n | n
COC(=O)C(O)(c1ccc(NC(=S)NC(=O)c2ccc(Cl)cc2Cl)c(OC)c1)C(F)(F)F (stereo not given) | x | 124 | n
COc1cc(C[C@@H]2COC(c3ccc(O[C@@H]4O[C@H](CO)[C@@H](O)[C@H](O)[C@H]4O)c(OC)c3)[C@@H]2CO)ccc1O[C@@H]1O[C@H](CO)[C@@H](O)[C@H](O)[C@H]1O (stereo not given in full) | n | n | n
CC(=O)O[C@@H]1C=C[C@@]2(C)C(C[C@@H](OC(C)=O)[C@@]3(C)C4=CC(=O)O[C@@H](c5ccoc5)[C@]4(C)CCC23)C1(C)C (stereo not given in full) | n | 106 | 91
CCOc1ccc2nc(NCCCO)[nH]c2c1 | x | n | n
C=CC(C)(O)CC/C=C(\C)CCC(O)C(C)(C)O (stereo not given) | n | n | n
Cc1ccc(S(=O)(=O)Nc2cccc3c2O[C@H](CN(C)Cc2ccc(C(=O)Nc4ccccc4N)cc2)[C@@H](C)CN([C@@H](C)CO)C3=O)cc1 | x | 120.7 | n
Cn1ncc(Br)c1-c1nc2ccccc2[nH]1 | n | n | n
CCOC(=O)Cc1[nH]nc2c1C(C1CC=CCC1)C(C#N)=C(N)O2 (stereo not given) | x | 114 | n
C[C@H](CO)N1C[C@H](C)[C@H](CN(C)Cc2ccc(C(=O)Nc3ccccc3N)cc2)Oc2ccc(NC(=O)Nc3ccccc3)cc2C1=O | x | u | n
COc1cccc(C(=O)NC2(C(F)(F)F)C(=O)N(CC3CCCO3)C3=C2C(=O)CC(C)(C)C3)c1 (stereo not given) | x | n | n
C[C@@H]1CN([C@@H](C)CO)C(=O)c2cc(NC(=O)Nc3ccc4c(c3)OCO4)ccc2O[C@H]1CN(C)Cc1ccc(C(=O)Nc2ccccc2N)cc1 | x | n | n
SMILES | Shh pathway inh | NOMO-1 viab | MITF inhib
Cc1ccc(C)c(NC(=O)c2ccc(OCC(=O)Nc3ccc(Cl)c(Cl)c3)cc2)c1 | x | n | n
COC(=O)COc1ccc(NC(=O)c2ccc(NC(C)=O)cc2)cc1 | x | 118.5 | n
C[C@H](CO)N1C[C@H](C)[C@H](CN(C)S(=O)(=O)c2ccc(Cl)cc2)Oc2c(NC(=O)Nc3ccc(F)cc3)cccc2C1=O | 117 | 93 | n
C[C@@H]1CN([C@@H](C)CO)C(=O)Cc2cc(NC(=O)CCCCCC(=O)Nc3ccccc3N)ccc2O[C@@H]1CN(C)Cc1ccc(-c2ccccc2)cc1 | x | 142 | n
C[C@@H]1CN([C@H](C)CO)C(=O)Cc2cc(NC(=O)Nc3cccc4ccccc34)ccc2O[C@@H]1CN(C)Cc1ccccc1 | n | 87.6 | n
Cc1sc2nc(SCc3nc4ccccc4[nH]3)n(-c3ccccc3)c(=O)c2c1C | x | n | n
C[C@@H]1CN([C@@H](C)CO)C(=O)c2cc(NC(=O)Nc3ccc(F)cc3)ccc2O[C@H]1CN(C)C(=O)Nc1ccc(C(F)(F)F)cc1 | n | n | n
CCc1ccc(OCC(=O)Nc2sc3c(c2C(N)=O)CCCC3)c(Br)c1 | x | n | n
CCn1c(SCC(=O)Nc2sc3c(c2C#N)CCCC3)nnc1-c1cccc(Cl)c1 | x | n | n
CCc1ccc(OCC(=O)Nc2ccccc2C(N)=O)c(Br)c1 | x | n | n
Cc1ccc(NC(=O)CSc2nc(-c3ccccc3)c(-c3ccccc3)[nH]2)c(C)c1 | x | n | n
C[C@@H]1CN([C@H](C)CO)C(=O)c2cccc(NC(=O)Nc3ccc(C(F)(F)F)cc3)c2O[C@H]1CN(C)Cc1ccccc1 | n | 101 | n
C[C@H]1CN([C@@H](C)CO)C(=O)Cc2cc(NS(=O)(=O)c3ccccc3)ccc2O[C@@H]1CN(C)Cc1ccc(-c2ccccc2)cc1 | n | 113 | n
CCn1c(SCC(=O)Nc2cccc(F)c2)nnc1-c1ccc(C)cc1 | x | n | n
COc1ccc(NC(=O)Nc2ccc3c(c2)CC(=O)N([C@H](C)CO)C[C@H](C)[C@H](CN(C)Cc2ccc(C(=O)Nc4ccccc4N)cc2)O3)cc1 | x | 127 | n
COc1cccc2sc(NC(=O)c3ccc(S(=O)(=O)N(C)C)cc3)nc12 | n | n | n
Cc1ccc2c(C)c(C(=O)Nc3sc4c(c3C(=O)NCc3cccnc3)CCCC4)oc2c1 | x | n | n
C[C@@H]1CN([C@H](C)CO)C(=O)c2cccc(NC(=O)Nc3ccc4c(c3)OCO4)c2O[C@@H]1CN(C)Cc1ccc(C(F)(F)F)cc1 | n | n | n
O=C(CCSc1nc2ccccc2s1)Nc1ccccc1Cl | x | n | 86.2
COC(=O)C1=CO[C@@H](O[C@@H]2O[C@H](CO)[C@@H](O)[C@H](O)[C@H]2O)[C@H]([C@H](C)OC(C)=O)[C@@H]1CC(=O)O | n | n | n
CC(C)NS(=O)(=O)c1ccc(OCC(=O)O)cc1 | x | n | n

Screening data (PubChem BioAssay)
